Source: PubChem BioAssay AID1443 (Sanford-Burnham Center for Chemical Genomics, 2008)
Screen size: about 220,000 compounds; about 880 (0.4%) were called active. The sample as a whole holds a higher share of actives than the screen did. Unmarked numbers belong to inactive results.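 How the source made its calls: active means cell killing above 50% in the first pass at 4 µM, then a duplicate retest at 5 µM averaging 50% or more; inactive means the rest.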

Assay: compounds killing PPC-1 cancer cells with TRAIL present, primary screen, TRAIL potentiator project, ATPLite luminescence, uHTS (AID 1443);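 further: plate controls were cells with TRAIL plus DMSO for no effect and medium-only wells lacking cells for full effect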
Conditions: PPC-1 cells + TRAIL, ATPLite viability luminescence, active compounds read high; at 4 µM unless noted
`Cc1[nH]n(-c2ccccc2)c(=O)c1/C=N/NC(=O)c1ccoc1C` gave a cell killing (% activity) of 29.6%. For `Cc1csc(SCC(=O)Nc2sccc2C#N)n1`, the cell killing (% activity) was 10.6%. For `O=C(/C=C\c1cn(-c2ccccc2)nc1-c1cccs1)N1CCOCC1`, the cell killing (% activity) was 5.8%. For `COc1ccccc1N1CCN(C(=O)c2ccc(Cl)c(S(=O)(=O)N3CCCC3)c2)CC1`, the cell killing (% activity) was 0.9%. Compound `c1ccc(-c2cn3cccnc3n2)cc1` has a cell killing (% activity) of 13.7%. Compound `C=C(C)CNC(=S)Nc1ccc(S(=O)(=O)Nc2cnc3ccccc3n2)cc1` has a cell killing (% activity) of 12.5%. For `Oc1ccc(-c2[nH]ncc2-c2nc3ccccc3s2)c(O)c1`, the cell killing (% activity) was 14.3%. With `Cc1nc(-c2ccc(Cl)cc2)sc1C(=O)CBr` the cell killing (% activity) was 11.1%. `CCC(C)N1C(=S)SC(C)(C)C1N(O)C(=O)NC1CCCCC1` (stereo not drawn) showed a cell killing (% activity) of 13.9%. For `Cc1nc2cc(NC(=O)Nc3cccc(F)c3)ccc2n1C`, the cell killing (% activity) was 54.1% [at 5 µM] (active). Work on `COc1ccc(-c2csc(Nc3ccccn3)n2)cc1` yielded a cell killing (% activity) of 26.9%. Compound `CCC/C(C)=N\Nc1nc2c(c(=O)n(C)c(=O)n2C)n1C` has a cell killing (% activity) of 8%. `CC(=O)c1ccc(NC(=O)C2CC(=O)Nc3nc4ccccc4n32)cc1` (stereo not drawn) gave a cell killing (% activity) of 27.4%. Work on `O=C(NCc1ccccn1)c1cc(-c2ccccc2Cl)on1` yielded a cell killing (% activity) of 24.5%. Work on `O=S(=O)(Nc1ccc(OC(F)(F)F)cc1)c1cccc2nonc12` yielded a cell killing (% activity) of 7.3%. In the case of `CNC(=O)NC(=O)C(OC(=O)c1cccc(S(=O)(=O)N2CCCCC2)c1)c1ccccc1` (stereo not drawn), the cell killing (% activity) is reported as 8.9%. `COC(=O)C(=Nc1ccccc1)/C(C(=O)C(=O)N(C)c1ccccc1)=C(\O)c1ccc(Cl)cc1` showed a cell killing (% activity) of -15.5%. For `CCN1CCC2(CC1)N=C(c1ccc(F)cc1)C(=S)N2C(=O)c1ccc(C)cc1`, the cell killing (% activity) was 5.2%. Work on `COc1cccc(/C=N/NC(=O)c2cccc([N+](=O)[O-])c2)c1OS(=O)(=O)c1ccc(C)cc1` yielded a cell killing (% activity) of -0.7%. Compound `CC1(C)N=C(c2ccccn2)C(C)(C)N1O` has a cell killing (% activity) of 22.7%. Compound `CN1CCN(CC#CCC2(O)c3ccccc3-c3ccccc32)CC1` has a cell killing (% activity) of 1.7%. With `COc1cccc(C(=O)n2ccc(-c3cccs3)n2)c1` the cell killing (% activity) was -11.4%. `Cc1ccnc(NC(=O)c2ccoc2C)c1` gave a cell killing (% activity) of 0%. For `Cn1nccc1NC(=O)CC(CC(=O)O)c1ccccc1` (stereo not drawn), the cell killing (% activity) was 5.7%. In the case of `COC(=O)c1sc(NC(=S)NC(=O)c2ccc(C)cc2)nc1C`, the cell killing (% activity) is reported as 27.1%. Work on `CC1(C)COC(c2cccn2Cc2ccccc2Cl)=N1` yielded a cell killing (% activity) of 3.7%. `CCc1ccccc1NC(=O)CSc1nnc(-c2ccncc2)o1` gave a cell killing (% activity) of -4.8%. With `O=c1c2ccccc2cnn1Cc1n[nH]c(=S)n1-c1ccccc1F` the cell killing (% activity) was 17.1%. `COc1ccc(-c2noc(-c3cccc(OC)c3OC)n2)cc1OC` showed a cell killing (% activity) of 18.8%. For `COc1ccc(-c2nc(-c3ccccc3)no2)c(OC)c1`, the cell killing (% activity) was 68% [at 5 µM] (active). For `CC1CC(=S)Nc2ccccc2N1Cc1ccccc1` (stereo not drawn), the cell killing (% activity) was 16%. `Fc1ccccc1Cc1ccc(Cl)nn1` gave a cell killing (% activity) of 22.4%. `O=c1oc(-c2ccccc2NS(=O)(=O)c2ccc(Cl)cc2)nc2ccccc12` gave a cell killing (% activity) of -12.7%. Work on `COc1ccc(CNC(=O)C(Cc2ccccc2)n2cccc2)cc1` (stereo not drawn) yielded a cell killing (% activity) of -1.5%. In the case of `Cc1ccc(NC(=O)CCC(=O)N/N=C/c2ccco2)c(C)c1`, the cell killing (% activity) is reported as 5.1%. `COc1cccc(-c2cc(C(=O)N/N=C/c3ccc(OC)c(COC(C)=O)c3)c3ccccc3n2)c1` showed a cell killing (% activity) of 4.5%. Work on `O=C(c1cn(-c2ccccc2)nc1-c1cc2ccccc2oc1=O)N1CCOCC1` yielded a cell killing (% activity) of 28.2%. With `O=c1oc(/C=C/c2ccccc2)nc2ccccc12` the cell killing (% activity) was 53% [at 5 µM] (active). In the case of `CCCc1cc(=O)[nH]c(SCC(=O)N2CCN(S(=O)(=O)c3ccc(C)cc3C)CC2)n1`, the cell killing (% activity) is reported as -8.7%. Compound `CCN(CC)C(=O)CS(=O)CC(=O)Nc1cc(OCCOC)c(Cl)cc1Cl` (stereo not drawn) has a cell killing (% activity) of 3.5%. In the case of `Cc1noc(C)c1S(=O)(=O)N(C)Cc1ccccc1`, the cell killing (% activity) is reported as 17.3%. In the case of `O=C(c1ccc(F)cc1)n1c(=S)nc2ccccn21`, the cell killing (% activity) is reported as 81.3% [at 5 µM] (active). With `Cn1c(-c2ccco2)nc2cc3ccccc3cc21` the cell killing (% activity) was 89.2% [at 5 µM] (active). Work on `COc1cc2c(cc1OC)C(=O)NCC(C)(C)O2` yielded a cell killing (% activity) of 20.2%. For `Cc1cc(C)c2nc(NC(=O)c3ccc4c(c3)OCO4)sc2c1`, the cell killing (% activity) was 4.5%. In the case of `Cc1ccc2nsnc2c1S(=O)(=O)N1CCCC1C(=O)O` (stereo not drawn), the cell killing (% activity) is reported as 13.9%. For `CCCCCCCNc1nc(Cl)nc(NCCO)n1`, the cell killing (% activity) was 17.1%. In the case of `COc1cccc(/C=N/NC(=O)c2[nH]nc3c2CCc2ccccc2-3)c1O`, the cell killing (% activity) is reported as 57.1% (active). With `c1c2c(cc3sc(N4CCCCC4)nc13)OCCO2` the cell killing (% activity) was 65.8% (active). `Cc1noc(/C=C/c2ccco2)c1S(=O)(=O)N1CCC(C(=O)Nc2ccc(Cl)cn2)CC1` gave a cell killing (% activity) of 24.3%. `O=C(Cn1c(=S)nc2ccccn21)N1CCc2ccccc2C1` showed a cell killing (% activity) of -12%. In the case of `O=C(N/N=C/c1cc([N+](=O)[O-])ccc1O)/C(=C\c1cccs1)NC(=O)c1ccccc1`, the cell killing (% activity) is reported as 8.1%. `COc1ccccc1CNC(=O)c1ccc(SC)cc1OC` gave a cell killing (% activity) of 16.9%. For `Cc1ccc(C(=O)NNc2ncnc3ccccc23)cc1`, the cell killing (% activity) was 35.9%. For `O=C(Nc1nc2ccccc2s1)c1ccc2c(c1)OCO2`, the cell killing (% activity) was 61.1% (active). For `COc1cccc(/C=N/Nc2cc(C)nc(-c3ccccc3O)n2)c1O`, the cell killing (% activity) was 21.2%. In the case of `O=C(NN1C(=O)C2C(C1=O)C1C=CC2C12CC2)c1ccccc1Cl` (stereo not drawn), the cell killing (% activity) is reported as 15.1%. `COc1cc(C2C(N3C(=O)c4ccccc4C3=O)C(=O)N2c2ccc(C)c(C)c2)cc(OC)c1OC` (stereo not drawn) gave a cell killing (% activity) of 0.4%. In the case of `CC(C)NC(=O)NCCCCCCS(C)=O` (stereo not drawn), the cell killing (% activity) is reported as 20.6%. `COC(C(=O)Nc1ccc(S(=O)(=O)Nc2ccc(C)c(C)c2)cc1)c1ccccc1` (stereo not drawn) gave a cell killing (% activity) of 19.1%. In the case of `Clc1cccc(-c2nc(NCC3CCCO3)c3ccccc3n2)c1` (stereo not drawn), the cell killing (% activity) is reported as -5.4%. With `S=c1[nH]nc(-c2ccco2)n1/N=C/c1ccccc1` the cell killing (% activity) was 8%. Work on `COc1ccc(/C(C)=N/N2CCOCC2)c(O)c1` yielded a cell killing (% activity) of -10.1%. For `CC(CNC(=O)c1ccc(N)cc1)NC(=O)c1ccc(N)cc1` (stereo not drawn), the cell killing (% activity) was 15.7%. Compound `COc1ccc(Cl)cc1NC(=O)Cn1nc(-c2ccc(C)cc2)n(C)c1=S` has a cell killing (% activity) of 14.2%. `COc1ccc(C2=NOC3(CC(=O)N(c4ccc(C)cc4)C3=O)C2)cc1` (stereo not drawn) gave a cell killing (% activity) of 12.3%. For `O=c1oc2ccccc2cc1-c1cn(-c2ccccc2)c(=S)[nH]1`, the cell killing (% activity) was 57.2% (active). Work on `Cc1ccc(/C=N/NC(=O)CSc2ccccn2)o1` yielded a cell killing (% activity) of 28%. In the case of `COc1ccc(C(=O)Nc2ccccc2C(=O)N/N=C/c2ccc(O)c(OC)c2)cc1`, the cell killing (% activity) is reported as 96.7% [at 5 µM] (active). With `O=C(Nc1n[nH]c(C(F)(F)F)n1)c1cccs1` the cell killing (% activity) was 2.7%. For `COc1cc(/C=N/Nc2nn3cnnc3c3ccccc23)cc(OC)c1OC`, the cell killing (% activity) was 58.2% (active). In the case of `CS(=O)(=O)N(CC(=O)N/N=C/c1ccccn1)c1ccc(Oc2ccccc2)cc1`, the cell killing (% activity) is reported as 2.8%. For `COc1cc(SC)ccc1C(=O)Nc1cc(C)ccn1`, the cell killing (% activity) was 53.7% [at 5 µM] (active). With `N#CCc1ccc(OC(=O)c2cccnc2)cc1` the cell killing (% activity) was 0.5%. `O=C1CSC(c2ccccc2)N1c1nc(-c2ccc(Cl)cc2Cl)cs1` (stereo not drawn) showed a cell killing (% activity) of 27.7%. With `O=C(c1ccc(F)cc1)n1cc(C(=S)N2CCOCC2)c2ccccc21` the cell killing (% activity) was 21%. In the case of `Cc1cc(C)c2c(NC(=O)C3CC3)nn(C)c2n1`, the cell killing (% activity) is reported as 0.3%. `O=C(Nc1ccc(S(=O)(=O)Nc2nccs2)cc1)c1cccc(S(=O)(=O)N2CCOCC2)c1` showed a cell killing (% activity) of 10.1%.
